CD11b adhes enh – enhancers of CD11b/CD18 adhesion to fibrinogen, primary screen, K562 cells, luminescence; ATPlite luminescence; activation, % at 10 µM; AID 1499, 2009; Integrin beta-2 (Homo sapiens) + Integrin alpha-M (Homo sapiens), P05107+P11215; 93,000 tested, 0.07% active;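 active means 10 µM primary screen giving 50% or more activity, confirmed by 40% or more on retest at that dose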
CYP2C19 activ – human CYP2C19 activators, primary screen, biochemical, luminescence | Cytochrome P450 2C19 (Homo sapiens), P33261 | recombinant CYP2C19, luciferin-H EGE luminescence; stronger effect = higher value; 0 = fully inhibited enzyme, 1 = untreated enzyme | activation factor at 5 µM | 96,000 tested, under 10 active | AID 1025, 2008;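 active means activation factor of at least 2 at 5 µM in the primary screen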;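 further: 0 = wells with 2.5 mM tranylcypromine and 1 = vehicle-only wells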
Target sequence (P33261 whole entry, looked up): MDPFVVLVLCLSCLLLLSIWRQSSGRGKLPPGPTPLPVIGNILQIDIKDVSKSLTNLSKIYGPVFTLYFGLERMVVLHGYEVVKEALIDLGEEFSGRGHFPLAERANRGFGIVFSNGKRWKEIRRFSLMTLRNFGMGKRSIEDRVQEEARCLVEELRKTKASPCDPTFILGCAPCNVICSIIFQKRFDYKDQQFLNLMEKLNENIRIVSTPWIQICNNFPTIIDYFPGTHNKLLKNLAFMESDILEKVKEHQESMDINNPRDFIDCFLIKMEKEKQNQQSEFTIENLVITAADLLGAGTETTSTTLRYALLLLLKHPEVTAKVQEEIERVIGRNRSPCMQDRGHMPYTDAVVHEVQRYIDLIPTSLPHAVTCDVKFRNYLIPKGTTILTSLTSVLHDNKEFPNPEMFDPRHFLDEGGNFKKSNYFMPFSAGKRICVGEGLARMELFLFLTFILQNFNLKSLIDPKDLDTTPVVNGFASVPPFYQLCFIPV
CYP2C9 inhib – blockers of cytochrome P450 2C9 activity – biochemical, luminescence, ADME assay, primary screen | P11712 | CYP2C9 Supersomes, luciferin-H conversion | inhibition, % at 5 µM | 96,000 tested, 20% active | AID 777, 2007;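 active means blocking of liver enzyme CYP2C9 beyond about 50% at 5 µM, limit read from the data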
CYP2C19 inh – blockers of cytochrome P450 2C19 activity – biochemical, luminescence, ADME assay, primary screen. P33261. CYP2C19 Supersomes, luciferin-H EGE luminescence, 30 min. AID 778, 2007. 96,000 tested, 21% active. inhibition, % at 5 µM;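 active means CYP2C19 inhibition above a set limit at 5 µM in the primary screen, cut at about 50% in these data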;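 further: plate controls were negative control wells for no effect and 2.5 mM tranylcypromine positive control for full effect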
Mac1 fbg inh – inhibitors of CD11b/CD18 adhesion to fibrinogen, primary screen, K562 cells, luminescence; ATPlite luminescence; Mn2+ added to activate the integrin; inhibition, % at 10 µM; 93,000 tested, 0.54% active; AID 1497, 2009;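 active means primary inhibition of 50% or more at 10 µM, then 40% or more on retest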
CYP2C9 activ – human CYP2C9 activators, primary screen, biochemical, luminescence | Cytochrome P450 2C9 (Homo sapiens), P11712 | activation factor at 5 µM | 96,000 tested, 1.4% active | recombinant CYP2C9, luciferin-H conversion; stronger effect = higher value; factor 1 = untreated enzyme, 0 = blocked | AID 1024, 2008;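 active means activation factor of 2 or more for CYP2C9 at a 5 µM dose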;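 further: 0 = sulfaphenazole-blocked wells and 1 = vehicle-only wells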
Active calls of the source: *; . = no result shown. In the library only some 28% were active in any assay of this set; here they are far more common.

SMILES	CD11b adhes enh	CYP2C19 activ	CYP2C9 inhib	CYP2C19 inh	Mac1 fbg inh	CYP2C9 activ
COc1ccccc1C1(CC(=O)N2CCCCC2)CCOC(C(C)C)C1 (configuration not stated)	-6	0.5	34	50*	-4	0.7
Cc1cc(C=O)c(C)n1-c1cc(C(F)(F)F)ccc1N1CCOCC1	-6	0.1	21	92*	3	0.8
FCCCOc1ccc(/C=N/OCc2ccc(Cl)cc2)cc1	-2	0.9	10	7	-11	0.9
CCC1CCCCN1C(=O)c1nn2cccnc2c1Cl (configuration not stated)	-3	0.9	-11	12	-4	1.1
COc1cc(C)nc(N(Cc2ccccc2)S(=O)(=O)c2ccccc2)n1	2	0.2	74*	83*	15	0.3
O=C(CCSc1nnc(-c2ccncc2)o1)Nc1ccccc1	-5	0.1	85*	86*	-48	0.2
O=c1[nH]c2ccc(S(=O)(=O)N3CCN(c4ccccc4)CC3)cc2[nH]c1=O	.	0.6	13	38	.	0.9
O=C(c1ccc2c(=O)n(Cc3ccco3)c(=S)[nH]c2c1)N1CCN(Cc2ccccc2)CC1	-5	0.4	70*	57*	2	0.3
CCCc1nnc(NC(=O)CCC(=O)N2CCCCCC2)s1	1	0.9	-3	8	15	1
CN1C(=O)CC(n2c(CO)nc3ccccc32)C1=O (configuration not stated)	-1	0.8	27	21	-8	0.7
Cc1nc2ccccc2c(=O)n1/N=C/c1ccc(N(C)C)cc1	-6	0.9	20	8	-4	0.8
Cc1cc(C)nc(-n2nc(C)cc2NC(=O)c2cccc(S(=O)(=O)N3CCCCC3)c2)n1	16	0.9	28	8	-6	0.7
Cn1c(SCC(=O)c2ccc(F)cc2)nnc1-c1ccccc1N	-2	0.2	0	75*	17	1
Cc1cc(C)c(C#N)c(SCCS(=O)(=O)Cc2ccc(Cl)cc2)n1	-1	0.6	8	36	2	0.9
COc1ccc(-n2c(C)c(C(C)=O)c(C(C)=O)c2C)cc1	-2	0.7	0	27	13	1
O=C(NC1CCCCC1)C1CCN(S(=O)(=O)N2CCOCC2)CC1	2	1.2	-9	-20	7	1.1
CS(=O)(=O)N(CC(=O)NCCC1=CCCCC1)C1CCCCC1	4	0.3	69*	71*	-6	0.3
COc1ccc(Cn2nnnc2C(C(C)C)N(Cc2ccco2)Cc2cccs2)cc1 (configuration not stated)	-1	0.4	66*	56*	-20	0.3
O=C(O)C1C(c2ccccc2)C(C(=O)N2CCOCC2)C1c1ccccc1 (configuration not stated)	3	1.1	4	-10	-18	1
CCOC(=O)c1sc(Nc2ccc(C)cc2C)nc1C	-2	0.8	88*	17	1	0.1
CCOCCCNS(=O)(=O)c1ccc(-n2cnnn2)c(OC)c1	-5	0.1	-34	89*	1	1.3
CCc1ccc(CC2S/C(=C(\C#N)C(C)=O)NC2=O)cc1 (configuration not stated)	-4	0.9	78*	12	36	0.2
CCOC(=O)c1cc2c(s1)-c1c(C)cccc1OC2	-2	0.1	72*	89*	5	0.3
O=[N+]([O-])c1cc([N+](=O)[O-])c(N2CCCCCC2)cc1NCCO	-3	0.5	70*	45	-3	0.3
Cc1ccc(-c2csc(/C(C#N)=C(\O)CN3CCN(C(=O)c4ccco4)CC3)n2)cc1	5	1	48	1	4	0.5
SMILES	CD11b adhes enh	CYP2C19 activ	CYP2C9 inhib	CYP2C19 inh	Mac1 fbg inh	CYP2C9 activ
COc1ccc(N=c2oc3cc(O)ccc3cc2C(=O)NCC2CCCO2)c(OC)c1 (configuration not stated)	7	1	23	3	-7	0.8
N#CC1=C(N)SC(N)=C(C#N)C1CCC1CCCCC1	-10	0.9	25	12	101*	0.8
Cc1cc(NC(=O)CSc2nc3cc(Cl)ccc3s2)no1	61	1	3	2	-6	1
Cc1cc(NC(=O)c2ccccc2)sc1C	-1	0.9	-13	10	14	1.1
Clc1ccc(CSc2nncn2-c2ccccn2)cc1	0	0.3	7	68*	-11	0.9
COc1ccc2c(c1)c1nc3ccccc3nc1n2Cc1ccc(OC)c(OC)c1	57	.	.	.	-9	.
Cc1cc(C(=O)Nc2c(C)n(C)n(-c3ccccc3)c2=O)c2ccccc2n1	3	1	-3	-2	-2	1
COc1ccc(-n2c(C)c(C(C)=O)c(C(C)=O)c2C)cc1OC	-3	0.3	0	68*	-14	1
CCOc1cc(/C=C(/C#N)C(=O)Nc2ccc(O)cc2)cc(Br)c1O	-5	0.4	94*	61*	50	0.1
COCC(C)n1c(C)cc(C(=O)COC(=O)c2c(NC(C)=O)sc(C)c2C)c1C (configuration not stated)	3	1	13	2	22	0.9
Cc1cc(C(=O)NC2CCCc3ccccc32)c(C)o1 (configuration not stated)	-2	0.7	70*	30	5	0.3
CS(=O)(=O)Nc1ccccc1C(=O)Nc1ccc2c(c1)OCCO2	8	0.9	73*	11	-5	0.3
N#CC(C(=O)NCCc1ccccc1)c1nc2ccccc2nc1N1CCCCC1 (configuration not stated)	3	0.9	30	13	-16	0.7
O=C(CCC1N=C2c3ccccc3N=C(SCc3ccc(Cl)cc3)N2C1=O)NCc1ccco1 (configuration not stated)	13	0.6	77*	36	-2	0.2
Nc1ccccc1C(=O)NCc1ccccc1	-1	1	0	-1	-9	1
Cc1cc(C)cc(OCc2nnc(SCC(=O)OC(C)C)o2)c1	0	0.4	-26	60*	3	1.3
O=C(Nc1cccc(Cl)c1)C1C2CCC3C(CCC21)C3(Cl)Cl (configuration not stated)	-9	.	.	.	96	.
O=c1c2ccccc2nc(-c2ccc(Br)cc2)n1Cc1ccccc1	.	0.6	83*	36	.	0.2
CCc1nn(CC(=O)O)c(=O)c2ccccc12	-2	1.1	4	-7	-8	1
COc1ccc(NC(=O)CN(c2ccc([N+](=O)[O-])cc2)S(=O)(=O)c2ccccc2)c(OC)c1	4	.	.	.	11	.
Cn1c(Cn2nnc3ccccc32)nnc1SCC(=O)NCc1ccc2c(c1)OCO2	-3	1	16	-1	-9	0.8
CCCCc1nc2n[nH]c(N)c2c2c1CCCC2	-4	0.6	14	43	-3	0.9

Source: PubChem (Sanford-Burnham Center for Chemical Genomics)
